# Test results taken from PubChem BioAssay AID1159580 (chemical genetic matrix, 2015).
# Hit rate of the full screen: of about 5,500 compounds, about 2,000 (36%) were called active. Not shown: some 18% with an inconclusive outcome. Some of the results follow. A number with no mark means an inactive call. No stated cut-off is given here; in the data, active means normalized growth mostly below about 0.91 (no sharp cut-off); inconclusive means no clear call, values can overlap the other calls; inactive means mostly above about 0.92.
# Assay: chemical genetic growth profiling, strain panel (AID 1159580);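 further: tested at 20 µM; growth read once vehicle control cultures reached saturation at 30 °C; 1 = growth at the plate median or of vehicle wells; lower values mean less growth of the strain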
# Details: growth OD
compound,measurement,setting,value
CC[C@@H](C(=O)O)[C@@H]1O[C@@H]([C@@H](C)[C@H](O)[C@H](C)C(=O)[C@H](CC)[C@H]2O[C@]3(C=C[C@@H](O)[C@]4(CC[C@@](C)(C5CC[C@](O)(CC)[C@H](C)O5)O4)O3)[C@H](C)C[C@@H]2C)[C@@H](C)C[C@H]1C (stereo partly specified),normalized growth,"S. cerevisiae deletion strains, locus YAL013W, strain DEP1, hits give low values",0.858 (active)
same,normalized growth,"S. cerevisiae deletion strains, locus YBR021W, strain FUR4, hits give low values",0.168 (active)
same,normalized growth,"S. cerevisiae deletion strains, locus YBR229C, strain ROT2, hits give low values",0.405 (active)
same,normalized growth,"S. cerevisiae deletion strains, locus YCL029C, strain bik1, hits give low values",0.559 (active)
same,normalized growth,"S. cerevisiae deletion strains, locus YDL035C, strain GPR1, hits give low values",0.478 (active)
same,normalized growth,"S. cerevisiae deletion strains, locus YDL074C, strain BRE1, hits give low values",0.412 (active)
same,normalized growth,"S. cerevisiae deletion strains, locus YDL101C, strain DUN1, hits give low values",0.214 (active)
same,normalized growth,"S. cerevisiae deletion strains, locus YDL134C, strain PPH21, hits give low values",0.313 (active)
same,normalized growth,"S. cerevisiae deletion strains, locus YDL185W, strain tfp1, hits give low values",0.993
same,normalized growth,"S. cerevisiae deletion strains, locus YDL192W, strain arf1, hits give low values",0.0725 (active)
same,normalized growth,"S. cerevisiae deletion strains, locus YDR101C, strain arx1, hits give low values",0.569 (active)
same,normalized growth,"S. cerevisiae deletion strains, locus YDR150W, strain NUM1, hits give low values",0.426 (active)
same,normalized growth,"S. cerevisiae deletion strains, locus YDR162C, strain NBP2, hits give low values",0.0697 (active)
same,normalized growth,"S. cerevisiae deletion strains, locus YDR318W, strain mcm21, hits give low values",0.224 (active)
same,normalized growth,"S. cerevisiae deletion strains, locus YDR388W, hits give low values",0.117 (active)
same,normalized growth,"S. cerevisiae deletion strains, locus YDR502C, strain sam2, hits give low values",0.317 (active)
same,normalized growth,"S. cerevisiae deletion strains, locus YEL061C, strain CIN8, hits give low values",0.724 (active)
same,normalized growth,"S. cerevisiae deletion strains, locus YER110C, hits give low values",0.861 (active)
same,normalized growth,"S. cerevisiae deletion strains, locus YER155C, strain BEM2, hits give low values",0.796 (active)
same,normalized growth,"S. cerevisiae deletion strains, locus YER167W, strain BCK2, hits give low values",0.294 (active)
same,normalized growth,"S. cerevisiae deletion strains, locus YGL078C, strain dbp3, hits give low values",0.378 (active)
same,normalized growth,"S. cerevisiae deletion strains, locus YGL086W, strain mad1, hits give low values",0.331 (active)
same,normalized growth,"S. cerevisiae deletion strains, locus YGL248W, strain PDE1, hits give low values",0.282 (active)
same,normalized growth,"S. cerevisiae deletion strains, locus YGR078C, strain PAC10, hits give low values",0.621 (active)
same,normalized growth,"S. cerevisiae deletion strains, locus YGR135W, strain pre9, hits give low values",0.781 (active)
same,normalized growth,"S. cerevisiae deletion strains, locus YGR229C, strain SMI1, hits give low values",0.15 (active)
same,normalized growth,"S. cerevisiae deletion strains, locus YGR252W, strain gcn5, hits give low values",0.312 (active)
same,normalized growth,"S. cerevisiae deletion strains, locus YHR030C, strain SLT2, hits give low values",0.142 (active)
same,normalized growth,"S. cerevisiae deletion strains, locus YHR079C, strain IRE1 (second series), hits give low values",0.39 (active)
same,normalized growth,"S. cerevisiae deletion strains, locus YHR094C, strain hxt1, hits give low values",0.278 (active)
same,normalized growth,"S. cerevisiae deletion strains, locus YHR129C, strain ARP1, hits give low values",0.209 (active)
same,normalized growth,"S. cerevisiae deletion strains, locus YHR200W, strain rpn10, hits give low values",0.691 (active)
same,normalized growth,"S. cerevisiae deletion strains, locus YIL066C, strain RNR3, hits give low values",0.385 (active)
same,normalized growth,"S. cerevisiae deletion strains, locus YIL073C, strain SPO22, hits give low values",0.127 (active)
same,normalized growth,"S. cerevisiae deletion strains, locus YIL125W, strain kgd1, hits give low values",0.12 (active)
same,normalized growth,"S. cerevisiae deletion strains, locus YIR030C, strain dcg1, hits give low values",0.461 (active)
same,normalized growth,"S. cerevisiae deletion strains, locus YJL095W, strain BCK1, hits give low values",0.232 (active)
same,normalized growth,"S. cerevisiae deletion strains, locus YJL134W, strain LCB3, hits give low values",0.244 (active)
same,normalized growth,"S. cerevisiae deletion strains, locus YJL168C, strain set2, hits give low values",0.448 (active)
same,normalized growth,"S. cerevisiae deletion strains, locus YJL187C, strain SWE1 (second series), hits give low values",0.287 (active)
same,normalized growth,"S. cerevisiae deletion strains, locus YJR043C, strain POL32, hits give low values",0.552 (active)
same,normalized growth,"S. cerevisiae deletion strains, locus YJR075W, strain HOC1, hits give low values",0.6 (active)
same,normalized growth,"S. cerevisiae deletion strains, locus YKL009W, strain mrt4, hits give low values",0.874 (active)
same,normalized growth,"S. cerevisiae deletion strains, locus YKL068W, hits give low values",0.257 (active)
same,normalized growth,"S. cerevisiae deletion strains, locus YKL085W, strain MDH1 (second series), hits give low values",0.164 (active)
same,normalized growth,"S. cerevisiae deletion strains, locus YKL085W, strain MDH1, hits give low values",0.164 (active)
same,normalized growth,"S. cerevisiae deletion strains, locus YKL190W, strain CNB1, hits give low values",0.295 (active)
same,normalized growth,"S. cerevisiae deletion strains, locus YKR001C, strain vps1, hits give low values",0.0696 (active)
same,normalized growth,"S. cerevisiae deletion strains, locus YLR039C, strain RIC1, hits give low values",0.115 (active)
same,normalized growth,"S. cerevisiae deletion strains, locus YLR058C, strain SHM2, hits give low values",0.432 (active)
same,normalized growth,"S. cerevisiae deletion strains, locus YLR102C, strain apc9, hits give low values",0.431 (active)
same,normalized growth,"S. cerevisiae deletion strains, locus YLR262C, strain YPT6, hits give low values",0.125 (active)
same,normalized growth,"S. cerevisiae deletion strains, locus YLR268W, strain sec22, hits give low values",0.291 (active)
same,normalized growth,"S. cerevisiae deletion strains, locus YLR330W, strain CHS5, hits give low values",0.237 (active)
same,normalized growth,"S. cerevisiae deletion strains, locus YLR342W, strain FKS1 (second series), hits give low values",0.2 (active)
same,normalized growth,"S. cerevisiae deletion strains, locus YLR371W, strain rom2, hits give low values",0.147 (active)
same,normalized growth,"S. cerevisiae deletion strains, locus YLR418C, strain cdc73, hits give low values",0.162 (active)
same,normalized growth,"S. cerevisiae deletion strains, locus YML016C, strain PPZ1, hits give low values",0.402 (active)
same,normalized growth,"S. cerevisiae deletion strains, locus YML032C, strain rad52, hits give low values",0.586 (active)
same,normalized growth,"S. cerevisiae deletion strains, locus YML124C, strain tub3, hits give low values",0.385 (active)
same,normalized growth,"S. cerevisiae deletion strains, locus YMR078C, strain ctf18, hits give low values",0.857 (active)
same,normalized growth,"S. cerevisiae deletion strains, locus YMR223W, strain ubp8, hits give low values",0.465 (active)
same,normalized growth,"S. cerevisiae deletion strains, locus YMR263W, strain SAP30, hits give low values",0.763 (active)
same,normalized growth,"S. cerevisiae deletion strains, locus YMR307W, strain GAS1, hits give low values",0.129 (active)
same,normalized growth,"S. cerevisiae deletion strains, locus YNL067W, strain RPL9B, hits give low values",0.629 (active)
same,normalized growth,"S. cerevisiae deletion strains, locus YNL128W, strain TEP1, hits give low values",0.377 (active)
same,normalized growth,"S. cerevisiae deletion strains, locus YNL153C, strain GIM3, hits give low values",0.31 (active)
same,normalized growth,"S. cerevisiae deletion strains, locus YNL233W, strain BNI4, hits give low values",0.2 (active)
same,normalized growth,"S. cerevisiae deletion strains, locus YNL250W, strain rad50, hits give low values",0.262 (active)
same,normalized growth,"S. cerevisiae deletion strains, locus YNL271C, strain bni1, hits give low values",0.119 (active)
same,normalized growth,"S. cerevisiae deletion strains, locus YNL298W, strain CLA4, hits give low values",0.111 (active)
same,normalized growth,"S. cerevisiae deletion strains, locus YNL307C, strain MCK1, hits give low values",0.229 (active)
same,normalized growth,"S. cerevisiae deletion strains, locus YNL322C, strain KRE1, hits give low values",0.262 (active)
same,normalized growth,"S. cerevisiae deletion strains, locus YNR052C, strain pop2, hits give low values",0.241 (active)
same,normalized growth,"S. cerevisiae deletion strains, locus YOL006C, strain TOP1, hits give low values",0.107 (active)
same,normalized growth,"S. cerevisiae deletion strains, locus YOL012C, strain htz1",0.22
same,normalized growth,"S. cerevisiae deletion strains, locus YOL147C, strain pex11, hits give low values",0.338 (active)
same,normalized growth,"S. cerevisiae deletion strains, locus YOR061W, strain CKA2, hits give low values",0.0978 (active)
same,normalized growth,"S. cerevisiae deletion strains, locus YOR069W, strain VPS5, hits give low values",0.14 (active)
same,normalized growth,"S. cerevisiae deletion strains, locus YOR136W, strain idh2, hits give low values",0.248 (active)
same,normalized growth,"S. cerevisiae deletion strains, locus YOR144C, strain elg1, hits give low values",0.425 (active)
same,normalized growth,"S. cerevisiae deletion strains, locus YOR184W, strain ser1, hits give low values",0.335 (active)
same,normalized growth,"S. cerevisiae deletion strains, locus YOR316C, strain cot1, hits give low values",0.377 (active)
same,normalized growth,"S. cerevisiae deletion strains, locus YPL055C, strain LGE1, hits give low values",0.174 (active)
same,normalized growth,"S. cerevisiae deletion strains, locus YPL241C, strain CIN2, hits give low values",0.648 (active)
same,normalized growth,"S. cerevisiae deletion strains, locus YPR119W, strain clb2, hits give low values",0.623 (active)
same,normalized growth,"S. cerevisiae deletion strains, locus YPR141C, strain kar3, hits give low values",0.383 (active)
same,normalized growth,"S. cerevisiae deletion strains, locus YPR163C, strain tif3, hits give low values",0.134 (active)
same,normalized growth,"S. cerevisiae deletion strains, locus YPR167C, strain met16, hits give low values",0.427 (active)
same,normalized growth,"S. cerevisiae deletion strains, strain wtn01, hits give low values",0.245 (active)
same,normalized growth,"S. cerevisiae strains, strain wild type, hits give low values",0.27 (active)
